Results on 5 molecules are retold here after PubChem BioAssay.

Activity calls are given as the source filed them.

A short description of assay [1]: small molecules captured by biotinylated probe aFSTL3 – biochemical, small-molecule microarray, fluorescence 635/667, stem cell growth factor project, primary screen (AID 1064).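 Further: measures binding of the biotinylated anti-FSTL3 antibody to printed compounds.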 Particulars: higher = more signal.
Assay [2] is described as follows: binders from COS7 lysate, DM2A8 probe, primary screen, torsin A project, cell lysate, small-molecule microarray, fluorescence 635/667 (AID 1065). Conditions: higher = more signal, COS7 lysate expressing mutant human TOR1A.
Assay [3] can be described thus: small molecules captured by biotinylated probe aFGF2 – biochemical, small-molecule microarray, fluorescence 635/667, stem cell growth factor project, primary screen (AID 1067).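 Further: measures binding of biotinylated aFGF2 protein to printed compounds on slides; z-score merges feature fluorescence and signal-to-noise across triplicate slides.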 Conditions: higher = more signal.
A short description of assay [4]: small molecules captured by biotinylated probe aFGF10 – biochemical, small-molecule microarray, fluorescence 635/667, stem cell growth factor project, primary screen (AID 1071).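 Further: score merges 667 nm spot intensity and signal to noise from triplicate slides.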 Particulars: higher = more signal.
In assay [5] the target is Neurogenic locus notch homolog protein 2 (Homo sapiens) (UniProt Q04721). Kind of assay: small molecules binding Notch2 protein – biochemical, small-molecule microarray, 635 nm fluorescence, stem cell growth factors, primary screen (AID 1073). Particulars: higher = more signal.
For assay [6], the target named is Pro-neuregulin-1, membrane-bound isoform (Homo sapiens) (UniProt Q02297). Kind of assay: small molecules binding neuregulin-1 protein – biochemical, small-molecule microarray, fluorescence 635/667, psychiatric disease protein project, primary screen (AID 1075).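 Further: score combines 667 nm spot fluorescence with signal to noise.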 Particulars: NRG1 binding, 635 nm fluorescence, higher = more signal.
Assay [7] concerns Neuregulin-1 EGF-like domain. Kind of assay: small molecules binding NRG1 EGF domain – biochemical, small-molecule microarray, 635 nm fluorescence, primary screen (AID 1081).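 Further: binding of the protein to compounds printed on small-molecule microarray slides.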 Particulars: higher = more signal.
The nature of assay [8]: FRG1 expression reporter modulators in myotubes – cell-based, C2C12 myotubes, firefly/Renilla luciferase, luminescence, FRG1 inhibition for FSHD, primary screen (AID 1084). Conditions: FRG1 promoter luciferase, higher = more signal, called active from +8 up or from −8 down.
Assay [9] is described as follows: small molecules captured by biotinylated probe aFST – biochemical, small-molecule microarray, fluorescence 635/667, stem cell growth factor project, primary screen (AID 1086).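 Further: score merges 667 nm fluorescence with signal-to-noise of each printed compound spot.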 Conditions: higher = more signal.
A short description of assay [10]: binders of probe aHhip on microarray, primary screen, stem cell growth factor project, biochemical, small-molecule microarray, fluorescence 635/667 (AID 1087).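 Further: score merges spot fluorescence at 667nm with spot signal to noise ratio.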 Particulars: higher = more signal.
Assay [11] concerns PRMT1 (protein arginine N-methyltransferase 1). The experiment in a line: small molecules binding arginine methyltransferase PRMT1 – biochemical, small-molecule microarray, 635 nm fluorescence, primary screen (AID 1088).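 Further: binding of Prmt1 protein to compounds spotted on small-molecule microarray slides.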 Particulars: higher = more signal.
Assay [12] is described as follows: growth effects on S. cerevisiae YJM789 – YJM789 clinical isolate, OD600, 24 h, basal, primary screen (AID 1089).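 Further: growth of clinical yeast isolate S. cerevisiae YJM 789 seeded 1000 cells per well; test concentration not given here.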 Conditions: higher = more signal, called active from +8 up or from −8 down.
The nature of assay [13]: S. pombe growth modifiers, basal conditions – strain 972, OD600, 24 h, no modulator, primary screen (AID 1090).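 Further: basal condition with compound alone and no growth modifier present; test concentration not given here.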 Particulars: S. pombe 972 growth, higher = more signal, called active from +8 up or from −8 down.
Assay [14] is described as follows: budding yeast growth modifiers under rapamycin – strain BY4716, OD600, 96 h, primary screen (AID 1091). Further: test concentration not given here. Particulars: S. cerevisiae BY4716 + rapamycin, higher = more signal, called active from +8 up or from −8 down.
Assay [15] concerns the target Torsin-1A-interacting protein 2 (Homo sapiens) (UniProt Q8NFQ8). Kind of assay: small molecules binding lysate-expressed LULL1 – cell lysate, human LULL1 lysate, 635/667 nm fluorescence, primary screen (AID 1092).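 Further: score merges per-feature 667 nm fluorescence with signal-to-noise.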 Particulars: small-molecule microarray, hLULL1 lysate binding, 635 nm fluorescence; higher = more signal.
Assay [16] can be described thus: optical density change of DRC41 E. coli – strain DRC41, OD650, 24 h, E. coli filamentation project, primary screen (AID 1093).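 Further: MC1000 strain lacking acrAB efflux and sulA so SOS filamentation is blocked; test concentration not given here.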 Conditions: E. coli DRC41 growth, higher = more signal, called active from +8 up or from −8 down.
Assay [17] in a line: probe aLefty2 binding to arrayed compounds – biochemical, biotinylated probe, 635/667 nm fluorescence, primary screen (AID 1094).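 Further: score merges spot fluorescence near 667 nm with spot signal-to-noise ratio.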 Conditions: small-molecule microarray, higher = more signal.
In assay [18] the test system is Noggin (protein binding on small-molecule microarray). Kind of assay: small molecules binding Noggin protein – biochemical, 635/667 nm fluorescence, primary screen (AID 1095).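 Further: score merges 667 nm feature fluorescence with signal to noise over triplicate slides.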 Conditions: 635 nm fluorescence, higher = more signal.
Assay [19] has as its target Neurogenic locus notch homolog protein 3 (Homo sapiens) (UniProt Q9UM47). The experiment in a line: small molecules binding NOTCH3 protein – biochemical, 635/667 nm fluorescence, primary screen (AID 1096). Conditions: small-molecule microarray, 635 nm fluorescence, higher = more signal.
The nature of assay [20]: probe aEGFR binding to arrayed compounds – biochemical, biotinylated probe, 635/667 nm fluorescence, primary screen (AID 1097).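 Further: probe is a biotinylated anti-EGFR antibody binding compounds printed on slides; score combines fluorescence near 667 nm and signal to noise of each spot.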 Conditions: small-molecule microarray, higher = more signal.

Torsin-1A-interacting protein 2 (Homo sapiens), sequence (Q8NFQ8 whole entry, looked up): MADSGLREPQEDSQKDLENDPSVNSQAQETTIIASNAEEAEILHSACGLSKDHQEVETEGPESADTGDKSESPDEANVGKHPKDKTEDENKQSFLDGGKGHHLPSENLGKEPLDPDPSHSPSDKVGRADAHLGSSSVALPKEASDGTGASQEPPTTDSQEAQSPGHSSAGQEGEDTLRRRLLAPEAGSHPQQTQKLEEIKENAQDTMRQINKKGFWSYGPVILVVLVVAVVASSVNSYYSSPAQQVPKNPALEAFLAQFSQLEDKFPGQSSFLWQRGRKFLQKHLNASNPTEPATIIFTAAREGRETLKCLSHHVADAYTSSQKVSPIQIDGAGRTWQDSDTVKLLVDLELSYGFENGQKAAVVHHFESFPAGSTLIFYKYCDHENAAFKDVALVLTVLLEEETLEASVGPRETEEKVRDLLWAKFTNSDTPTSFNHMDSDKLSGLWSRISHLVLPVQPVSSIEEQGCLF
Neurogenic locus notch homolog protein 3 (Homo sapiens), sequence (Q9UM47 whole entry, looked up): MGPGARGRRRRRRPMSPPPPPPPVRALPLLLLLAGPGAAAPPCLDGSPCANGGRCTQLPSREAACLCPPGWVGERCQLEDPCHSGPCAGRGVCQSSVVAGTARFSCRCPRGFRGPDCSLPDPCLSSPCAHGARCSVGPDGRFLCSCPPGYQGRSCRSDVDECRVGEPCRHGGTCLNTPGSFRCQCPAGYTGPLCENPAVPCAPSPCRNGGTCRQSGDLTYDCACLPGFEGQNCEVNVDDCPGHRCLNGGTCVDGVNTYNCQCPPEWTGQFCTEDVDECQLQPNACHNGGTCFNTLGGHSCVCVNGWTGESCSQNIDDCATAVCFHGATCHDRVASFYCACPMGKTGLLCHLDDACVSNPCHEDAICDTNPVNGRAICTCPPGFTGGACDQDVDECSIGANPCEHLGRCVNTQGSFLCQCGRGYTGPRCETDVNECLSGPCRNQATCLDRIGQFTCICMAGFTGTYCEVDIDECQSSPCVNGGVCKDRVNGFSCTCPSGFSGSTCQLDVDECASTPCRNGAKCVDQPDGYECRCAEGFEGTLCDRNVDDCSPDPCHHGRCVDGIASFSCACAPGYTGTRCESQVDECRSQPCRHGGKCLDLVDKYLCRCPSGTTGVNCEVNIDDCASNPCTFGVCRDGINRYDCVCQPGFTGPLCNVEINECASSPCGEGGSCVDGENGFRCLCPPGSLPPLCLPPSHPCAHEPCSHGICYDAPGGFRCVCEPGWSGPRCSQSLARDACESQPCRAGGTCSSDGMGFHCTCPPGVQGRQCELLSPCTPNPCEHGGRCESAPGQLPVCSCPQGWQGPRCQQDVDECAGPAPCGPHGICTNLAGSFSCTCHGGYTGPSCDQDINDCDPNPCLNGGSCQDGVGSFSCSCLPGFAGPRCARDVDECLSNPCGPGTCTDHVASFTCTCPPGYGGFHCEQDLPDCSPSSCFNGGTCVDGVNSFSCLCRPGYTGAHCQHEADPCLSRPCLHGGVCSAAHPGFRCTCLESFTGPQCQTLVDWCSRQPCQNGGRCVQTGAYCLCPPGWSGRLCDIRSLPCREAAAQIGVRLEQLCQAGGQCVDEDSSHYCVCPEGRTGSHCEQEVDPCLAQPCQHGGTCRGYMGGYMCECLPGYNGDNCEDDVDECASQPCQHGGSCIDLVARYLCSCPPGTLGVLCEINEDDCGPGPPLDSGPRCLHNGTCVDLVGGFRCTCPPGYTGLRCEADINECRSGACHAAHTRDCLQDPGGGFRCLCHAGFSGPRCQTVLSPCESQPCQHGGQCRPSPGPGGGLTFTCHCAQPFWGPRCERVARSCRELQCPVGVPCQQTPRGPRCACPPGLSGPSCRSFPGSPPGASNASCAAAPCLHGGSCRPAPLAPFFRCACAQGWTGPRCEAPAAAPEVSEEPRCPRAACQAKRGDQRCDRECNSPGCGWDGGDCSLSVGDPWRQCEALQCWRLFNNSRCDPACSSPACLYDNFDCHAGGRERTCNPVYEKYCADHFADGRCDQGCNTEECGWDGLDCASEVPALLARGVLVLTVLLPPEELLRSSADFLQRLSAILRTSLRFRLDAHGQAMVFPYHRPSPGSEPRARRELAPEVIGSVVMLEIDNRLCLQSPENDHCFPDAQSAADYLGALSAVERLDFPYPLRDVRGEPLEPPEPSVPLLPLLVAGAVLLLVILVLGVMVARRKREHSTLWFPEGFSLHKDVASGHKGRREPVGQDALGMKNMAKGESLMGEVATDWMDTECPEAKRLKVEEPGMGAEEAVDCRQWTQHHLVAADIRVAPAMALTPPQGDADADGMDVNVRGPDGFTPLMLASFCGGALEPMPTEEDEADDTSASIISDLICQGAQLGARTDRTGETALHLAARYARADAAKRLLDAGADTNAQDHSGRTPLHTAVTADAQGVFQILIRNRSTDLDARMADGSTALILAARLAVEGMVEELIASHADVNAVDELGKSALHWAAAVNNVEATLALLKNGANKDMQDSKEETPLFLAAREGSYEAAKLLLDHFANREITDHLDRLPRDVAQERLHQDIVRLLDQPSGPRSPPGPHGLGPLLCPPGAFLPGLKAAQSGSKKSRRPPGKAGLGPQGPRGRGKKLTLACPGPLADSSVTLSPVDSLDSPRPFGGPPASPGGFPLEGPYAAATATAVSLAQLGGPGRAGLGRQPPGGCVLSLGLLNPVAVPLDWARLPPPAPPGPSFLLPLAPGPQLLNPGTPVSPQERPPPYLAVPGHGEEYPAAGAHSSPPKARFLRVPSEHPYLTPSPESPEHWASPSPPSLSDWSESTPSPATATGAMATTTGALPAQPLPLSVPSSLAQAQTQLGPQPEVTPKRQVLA
Pro-neuregulin-1, membrane-bound isoform (Homo sapiens), sequence (Q02297 whole entry, looked up, the tested form may be a part, canonical isoform): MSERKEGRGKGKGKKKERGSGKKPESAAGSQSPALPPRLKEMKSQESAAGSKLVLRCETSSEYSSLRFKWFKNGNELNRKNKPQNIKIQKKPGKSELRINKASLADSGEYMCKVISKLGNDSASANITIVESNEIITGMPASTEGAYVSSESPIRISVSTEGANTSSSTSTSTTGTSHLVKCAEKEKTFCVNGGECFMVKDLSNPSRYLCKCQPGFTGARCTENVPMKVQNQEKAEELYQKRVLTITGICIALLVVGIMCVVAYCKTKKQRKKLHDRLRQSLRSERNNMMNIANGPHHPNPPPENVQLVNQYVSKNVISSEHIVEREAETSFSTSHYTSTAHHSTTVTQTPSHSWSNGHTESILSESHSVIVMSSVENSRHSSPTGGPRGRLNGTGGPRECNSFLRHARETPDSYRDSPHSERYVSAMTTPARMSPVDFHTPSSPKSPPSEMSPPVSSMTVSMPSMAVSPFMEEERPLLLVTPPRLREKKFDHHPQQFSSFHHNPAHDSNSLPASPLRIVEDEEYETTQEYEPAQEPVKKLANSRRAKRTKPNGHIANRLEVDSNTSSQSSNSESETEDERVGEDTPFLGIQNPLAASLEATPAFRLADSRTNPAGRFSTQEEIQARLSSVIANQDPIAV

On to `O=C1c2ccccc2[C@](Cc2ccccc2I)(C(=O)O)[C@H](c2ccc(CO)cc2)N1Cc1ccccc1Cl`, for which the composite z-score in assay [1] is 0.668; in assay [2], 0.651; in [3], -0.0301; in assay [4], 0.0635; in assay [5] it was 0.268; in assay [6], 0.955. Further, the composite z-score was 0.819 in assay [7]; 0.43 in assay [9]; -0.0994 in [10]; 1.21 in [11]; 1.82 in [15]; 0.0678 in assay [17]. Further, the composite z-score was -0.168 in assay [18], 0.239 in assay [19] and -0.104 in assay [20]. Moreover, the z-score in assay [8] is 0.17 (inactive); in assay [12] it was -0.818 (inactive); in [13] it was -1.53 (inactive); in assay [14], -1.19 (inactive); in assay [16], 1.13 (inactive).
In the case of `CC(C)[Si](C#C[Si](C(C)C)(C(C)C)C(C)C)(O[C@H](C)c1cn([C@H](C)c2ccccc2)nn1)C(C)C`, the composite z-score in assay [1] was -0.248; in assay [2], 0.15; in [3] it was -0.0402; in assay [4], 0.357; in assay [5] it was 0.814; in assay [6], 0.3. For the same molecule, the composite z-score in assay [7] is 0.528; in [9], 0.25; in [10], -0.132; in [11], 1.18; in [15] it was 1.11; in assay [17], 0.0137. Moreover, the composite z-score in [18] is 0.5; in assay [19], 0.987; in assay [20], -0.0525. Besides, the z-score in assay [8] was -1.64 (inactive); in assay [12], -1.22 (inactive); in [13], -2.35 (inactive); in [14] it was -1.4 (inactive); in assay [16], 0.723 (inactive).
Take `O=C(NC1CC1)[C@@H]1c2ccccc2C(=O)N(Cc2ccccc2C(F)(F)F)[C@H]1c1ccc(CO)cc1`: the composite z-score in assay [1] was -0.432; in [2], 0.436; in [3], -0.116; in [4], 0.39; in assay [5], 0.693; in assay [6], 0.988. Moreover, the composite z-score is 1.26 in [7]; 0.336 in assay [9]; -0.226 in [10]; 1.57 in [11]; 2.27 in assay [15]; -0.15 in assay [17]. In addition, the composite z-score in [18] is 0.458; in assay [19], 1.13; in [20] it was -0.039. The z-score in assay [8] is -1.64 (inactive); in [12] it was -0.541 (inactive); in [13] it was -1.77 (inactive); in assay [14] it was -0.731 (inactive); in assay [16], 1 (inactive).
Consider `COCCCN1C(=O)[C@@]2(Cc3ccccc31)c1ccccc1C(=O)N(Cc1ccccc1Cl)[C@H]2c1ccc(CO)cc1`, for which the composite z-score in [1] was 0.218; in assay [2] it was -0.272; in assay [3], -0.201; in [4], -0.273; in [5] it was -0.773; in [6] it was -0.592. For the same molecule, the composite z-score in assay [7] is -0.983; in assay [9], 0.009; in assay [10] it was 0.0274; in [11], 0.952; in [15] it was 1.22; in [17], -0.226. For the same molecule, the composite z-score in assay [18] is -1.07; in assay [19], -0.435; in assay [20], -0.0304. The z-score was 0.448 (inactive) in assay [8]; -0.403 (inactive) in assay [12]; -1.49 (inactive) in [13]; -1.46 (inactive) in assay [14]; 2.9 (inactive) in assay [16].
With `CC(C)N1CC=CC23O[C@@H]4/C=C\CCCOC(=O)C4[C@H]2C(=O)N(CCCO)[C@@H]3C1=O` (stereo not given in full), the composite z-score in assay [1] is 0.495; in assay [2], 2.3; in assay [3], -0.01; in assay [4], 0.215; in assay [5], -0.615; in [6] it was 0.0034. Moreover, the composite z-score was 1.14 in [7]; -0.623 in [9]; -0.374 in [10]; -0.78 in assay [11]; 2.15 in [15]; -0.221 in assay [17]. Further, the composite z-score in assay [18] was -1.17; in [19], 0.0751; in [20], -0.285. For the same molecule, the z-score is 1 (inactive) in assay [8]; 0.759 (inactive) in [12]; -0.76 (inactive) in [13]; 0.752 (inactive) in assay [14]; 1.77 (inactive) in assay [16].
